The source of these data is PubChem BioAssay (Tox21).

Results filed as inconclusive are left out. Values without a mark were called inactive. Calls follow the shape of the dose curve; as a rule, active = well fitted cell-killing curve with a large enough effect in the repeat runs; inconclusive = weak or mixed curves; inactive = no such curve, though single readings can be large or run the other way.
% is scaled to controls: 0 for no effect and ±100 for the full control effect.

This assay is described as follows: qHTS assay to identify small molecule agonists of the peroxisome proliferator-activated receptor delta (PPARd) signaling pathway - cell viability counter screen (AID 743211). Also: nearly all actives have a fitted effect of over 55% in size. The note with it: PPARd-bla HEK293H viability, CellTiter-Glo luminescence, 17 h; series mostly up to 62.6 µM; activity change, negative = cytotoxicity: at the top concentration. The method in brief:
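Following 5 h plating at 37 C and 5% CO2, PPARd UAS-bla HEK293H cells took up test compounds for 17 h. Viability was quantified by luminescence 30 min after CellTiter-Glo addition at room temperature.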
In general terms: qHTS replaces the single test concentration by a dilution series.
Regarding `CC1=CCC(C(C)C)=CC1`, the “activity change, negative = cytotoxicity” value was -0.263%.

`COc1ccc(-c2cc(=O)c3c(O)cc(O[C@@H]4O[C@H](CO[C@@H]5O[C@@H](C)[C@H](O)[C@@H](O)[C@H]5O)[C@@H](O)[C@H](O)[C@H]4O)cc3o2)cc1O`: the “activity change, negative = cytotoxicity” value was 1.82%. Take `COC(=O)[C@@H]1[C@H]2C[C@H]3c4[nH]c5ccccc5c4CCN3C[C@@H]2CC[C@@H]1O`: the “activity change, negative = cytotoxicity” value is 0.814%. Consider `Cc1cccc(OCC(O)CNC(C)(C)C)c1C` (configuration not stated), for which the “activity change, negative = cytotoxicity” value is -10.3%. Consider `CC(C)(C)c1n[nH]c(=S)n(N)c1=O`, for which the “activity change, negative = cytotoxicity” value is 1.23%. The figure for `C=C(C)C1CCC(C)(O)CC1` (configuration not stated) is -1.17%; for `CC(CO)c1ccccc1` (configuration not stated) it is -5.67%. With `O=C1O[C@@H]2[C@@H](O)[C@H](O)O[C@@H]2[C@H]1O`, the “activity change, negative = cytotoxicity” value was 0.8%. In the case of `Cc1ccccc1C(=O)Nc1ccc(C(=O)N2CCCC(N(C)C)c3ccccc32)cc1` (configuration not stated), the “activity change, negative = cytotoxicity” value was -21%.

As for `CC(=O)N[C@@H](CCC(=O)O)C(=O)O`, the “activity change, negative = cytotoxicity” value was 11%. The same measure for `Cc1ccc(C=O)cc1C`: 9.9%. The same measure for `CC1=C(C(=O)O)N2C(=O)[C@@H](NC(=O)[C@H](N)c3ccc(O)cc3)[C@H]2SC1`: 9.66%.

As to `CC(COC(C)(C)C)OCCCO` (configuration not stated), the “activity change, negative = cytotoxicity” value was 1.08%. The figure for `O=C(O)c1cc(Cl)cc([N+](=O)[O-])c1Cl` is 8.98%; for `O=C(CCNNC(=O)c1ccncc1)NCc1ccccc1` it is 4.18%; for `COc1cc(NS(=O)(=O)c2ccc(N)cc2)nc(OC)n1` it is 1.83%. The same measure for `O=C(NCC(O)CO)c1c(I)c(C(=O)NCC(O)CO)c(I)c(N(CCO)C(=O)CO)c1I` (configuration not stated): -0.597%; for `CCOC(=O)[C@H](CCc1ccccc1)N[C@@H](C)C(=O)N1C(=O)N(C)C[C@H]1C(=O)O`: -0.352%. The figure for `Cc1cc(Cl)c(C)cc1Cl` is -2.25%; for `O=S(=O)(O)CCN1CCN(CCO)CC1` it is -0.266%; for `c1ccc2nccnc2c1` it is -1.46% [at 81.1 µM].

Take `CCCCCCCCCCl`: the “activity change, negative = cytotoxicity” value is -6.53% [at 81.1 µM]. Take `CCC(C)(CCC(C)C)C(=O)O` (configuration not stated): the “activity change, negative = cytotoxicity” value is 7.71%. For `O=C(NCCc1c[nH]c2ccccc12)c1cccnc1`, the “activity change, negative = cytotoxicity” value is 5.68%.

Turning to `CCN(CC)CC(=O)Nc1c(C)cccc1C`, the “activity change, negative = cytotoxicity” value is 9.13%. The figure for `CCOCCOC(=O)/C=C/c1ccc(OC)cc1` is 5.17%; for `CN1CCN(CC(=O)N2c3ccccc3C(=O)Nc3cccnc32)CC1` it is -5.11% [at 5.95 µM]; for `FC(F)(F)c1ccccc1-n1ccnc1` it is -1.15%. The figure for `CCC(CC)CO` is -11.8%; for `COc1cc2c(cc1OC)[C@@H]1CC(=O)[C@@H](CC(C)C)CN1CC2` it is -7.11%. The same measure for `Cc1cccc(C)c1OCC(C)N` (configuration not stated): 0.458%; for `C=Cc1ccccn1`: -4.04% [at 81.1 µM].

With `CC(=O)Nc1ccc(S(=O)(=O)Cl)cc1`, the “activity change, negative = cytotoxicity” value was 10.9%.

Turning to `Nc1ccc2cc(S(=O)(=O)O)cc(O)c2c1`, the “activity change, negative = cytotoxicity” value was -6.01%. On to `CCC(C)NC(N)=O` (configuration not stated), for which the “activity change, negative = cytotoxicity” value is 0.598%. On to `Nc1ncnc(Nc2ccccc2)n1`, for which the “activity change, negative = cytotoxicity” value was 9.31%.

Take `COC(=O)C1CC(=O)C(C(=O)OC)CC1=O` (configuration not stated): the activity change, negative = cytotoxicity was -4.27% [at 5.95 µM].
